# NPR2 activator – human GC-B receptor activators, primary screen, HEK293 GC-B cells, cGMP TR-FRET, EC30 CNP; Atrial natriuretic peptide receptor 2 (Homo sapiens), P20594; 0% at EC30 CNP, 100% saturating CNP; activation, % at 10 µM; actives 0.11% (n = 370,000); AID 1920062, 2024;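 active = activation at 10 µM reaching about 35% in either raw or pattern-adjusted values, limit read from the data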
# ALR inh – inhibitors of human ALR sulfhydryl oxidase, primary screen, biochemical, H2O2 detection, HRP-luminol luminescence, single point; FAD-linked sulfhydryl oxidase ALR (Homo sapiens), P55789; purified ALR, DTT oxidation; inhibition, % (concentration not given with the values); actives 3.8% (n = 290,000); AID 485317, 2010;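 active = mean replicate inhibition above about 79%, with every replicate also reaching it, limit read from the data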
# HDAC3 inhib – HDAC3 deacetylase inhibitors, primary screen, biochemical, fluorescence, cell-free homogeneous; Histone deacetylase 3 (Homo sapiens), O15379; recombinant HDAC3, fluorogenic peptide/trypsin coupled; inhibition, % at 8.3 µM; actives 0.15% (n = 320,000); AID 2718, 2010; in the data active = inhibition above about 26%, passing the limit was not always enough
# NPR1 activator – GC-A stimulated cGMP production enhancers – HEK293 GC-A cells, cGMP TR-FRET, EC30 ANP, primary screen. Atrial natriuretic peptide receptor 1 (Homo sapiens), P16066. 0% at EC30 ANP, 100% saturating ANP. activation, % at 10 µM. actives 0.14% (n = 370,000); in the data active = activation above about 40%
# Target sequence (P16066 whole entry, looked up): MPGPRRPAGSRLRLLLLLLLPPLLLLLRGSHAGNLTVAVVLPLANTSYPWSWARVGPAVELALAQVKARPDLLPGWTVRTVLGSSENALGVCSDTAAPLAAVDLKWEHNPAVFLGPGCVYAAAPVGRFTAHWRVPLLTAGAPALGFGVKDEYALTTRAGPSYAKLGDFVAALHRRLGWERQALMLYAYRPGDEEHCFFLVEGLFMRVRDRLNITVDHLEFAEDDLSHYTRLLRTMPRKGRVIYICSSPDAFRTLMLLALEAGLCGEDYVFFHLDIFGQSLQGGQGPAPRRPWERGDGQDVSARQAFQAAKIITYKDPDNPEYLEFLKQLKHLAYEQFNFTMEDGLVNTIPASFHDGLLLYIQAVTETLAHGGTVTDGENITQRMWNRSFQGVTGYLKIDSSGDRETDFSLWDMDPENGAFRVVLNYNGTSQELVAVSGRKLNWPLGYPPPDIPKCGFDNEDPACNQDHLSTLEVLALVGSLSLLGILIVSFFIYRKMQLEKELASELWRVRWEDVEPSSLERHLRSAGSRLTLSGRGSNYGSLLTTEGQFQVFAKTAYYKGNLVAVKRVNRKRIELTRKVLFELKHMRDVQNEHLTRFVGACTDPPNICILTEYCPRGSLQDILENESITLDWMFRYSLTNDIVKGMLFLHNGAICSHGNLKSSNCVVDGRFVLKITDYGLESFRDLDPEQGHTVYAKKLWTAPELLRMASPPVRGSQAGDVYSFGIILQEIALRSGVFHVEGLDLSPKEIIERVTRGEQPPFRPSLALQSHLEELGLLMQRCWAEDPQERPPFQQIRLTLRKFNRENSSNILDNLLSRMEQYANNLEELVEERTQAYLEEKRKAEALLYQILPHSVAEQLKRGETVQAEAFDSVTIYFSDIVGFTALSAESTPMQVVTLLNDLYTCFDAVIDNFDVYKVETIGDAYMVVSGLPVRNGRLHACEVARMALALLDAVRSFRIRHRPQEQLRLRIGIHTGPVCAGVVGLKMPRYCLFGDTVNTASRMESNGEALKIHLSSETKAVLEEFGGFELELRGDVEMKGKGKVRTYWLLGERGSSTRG
# Numbers stand for hits; . = inactive; ? = inconclusive; / = no result shown. This excerpt belongs to a sample that is enriched for hits.
SMILES,NPR2 activator,ALR inh,HDAC3 inhib,NPR1 activator
COC[C@H]1CCCN1c1ccc2c(c1)OCCCN(C1CC1)S2(=O)=O,.,/,/,.
CN1CCN(/N=C/c2ccc(Br)cc2)CC1,.,.,.,.
COC(=O)[C@H](CC(C)C)N(CCc1cn(Cc2ccccc2)nn1)S(=O)(=O)c1ccccc1Br,.,/,/,.
O=C(O)c1cccc(Nc2nc3ccccc3nc2NS(=O)(=O)c2ccc(F)cc2)c1,.,?,.,.
O=C(CSc1nnc(-c2ccccc2)n1-c1ccccc1)NN=C/C=C\c1ccccc1[N+](=O)[O-],.,/,/,.
CCN(CC)c1ccc(/C=N/NC(=O)c2cccc(S(=O)(=O)N3CCOCC3)c2)c(O)c1,.,/,.,.
O=C(CSc1nc2[nH]c(=O)cc(O)c2s1)Nc1nccs1,.,95,.,.
CC(=O)Nc1ccc(S(=O)(=O)N(C)c2ccccc2)cc1,.,.,.,.
CC(=O)c1cccc(CN2CCCC(CCC(=O)NCc3ccccc3F)C2)c1 (centres undefined),.,.,.,.
CC(=O)Nc1cccc(N2C(=O)CCC2=O)c1,.,.,.,.
COCCNc1ncnc2c1ncn2[C@H]1CN(Cc2cc(OC)c(OC)c(OC)c2)C[C@@H](CO)O1,.,/,/,.
CCOC(=O)C(=O)Nc1ccccc1C(=O)Nc1ccc(OC)cc1,.,.,.,.
CN(Cc1ccco1)S(=O)(=O)c1nnc(NC(=O)c2cccc(Cl)c2)s1,.,96,.,.
c1ccc(SC23CCCCN(CCC2)[C@]32CO2)cc1 (some centres undefined),.,/,/,.
COC(=O)CSc1nc2ccc(N)cc2s1,.,98.7,.,.
COc1ccc(NC(=O)CSc2nc(O)c(Cc3ccccc3)c(=O)[nH]2)cc1,.,98.6,.,.
CN(C)S(=O)(=O)n1cc(/C=C(\NC(=O)c2ccccc2Cl)C(=O)NCCN2CCOCC2)c2ccccc21,.,.,.,.
Cc1cc(Br)c2nc3c(c(C(=O)O)c2c1)CCCCC3,.,.,.,64
Cn1c(-c2ccccc2)cnc1NCc1ccccc1,.,.,.,.
CCOC(=O)N1CCN(C(=O)CSCC(=O)Nc2nc(-c3ccc(-c4ccccc4)cc3)cs2)CC1,.,.,.,.
COC(=O)c1sc(-c2ccc(C(C)(C)C)cc2)cc1NC(=O)c1ccccc1C(=O)O,.,92,.,.
CC(C)c1ccc(NC2CCCN(C(=O)CN3CCCC3=O)C2)cc1 (centres undefined),.,82.3,.,.
COc1ccc(-[n+]2c(C)cc(/C=C3\Sc4ccccc4N3C)cc2C)cc1,.,94.9,.,.
O=C(NCc1ccco1)c1ccc(COc2ccccc2Cl)cc1,.,99,.,.
CCC(C)Nc1nc(Cl)nc(N(C#N)CN2C(=O)c3ccccc3S2(=O)=O)n1 (centres undefined),.,.,.,.
SMILES,NPR2 activator,ALR inh,HDAC3 inhib,NPR1 activator
COc1ccc(C)cc1S(=O)(=O)N1CCCC(C(=O)N2CCN(c3ccccc3F)CC2)C1 (centres undefined),.,.,.,.
COc1ccc(CNc2nc3ccc(C)cc3s2)c(OC)c1OC,.,.,.,.
O=C(CSCc1ccco1)c1cccs1,.,99,92,.
COc1ccc(C2=NC(=O)NC2c2ccc(OC)cc2)cc1 (centres undefined),.,.,.,.
O=C(O)c1ccc(NC(=S)NC(=O)c2ccc(-c3ccc(Br)cc3)o2)cc1,.,93,.,.
COc1ccc(-c2nc(CS(=O)CC(=O)NCc3ccc(C)cc3)c(C)o2)cc1OC (centres undefined),/,99,.,/
O=C1c2c(O)ccc(O)c2C(=O)c2c(NCCNCCO)ccc(NCCNCCO)c21,.,100,.,.
Cc1ccc2c(c1)c(/C=C/c1cc[n+](C)cc1)c(C)n2C,.,85,.,.
O=C(c1cc(S(=O)(=O)N2CCCCC2)ccc1F)N1CCCCC1,.,83,.,.
O=S(=O)(c1ccc(N2CCC(c3ccc(Cl)cc3)=N2)cc1)N(CCO)CCO,.,98,.,.
COc1ccc(CCNC(=O)CSC(=O)c2ccccc2)cc1OC,.,98.8,.,.
Cc1ccc(CCS(=O)(=O)c2ccc(C(C)(C)C)cc2)cn1,.,/,.,.
CN(C)c1ccc(/C=C(/NC(=O)c2ccccc2)C(=O)NCCN2CCOCC2)cc1,.,99,.,.
CC(=O)NC(=S)Nc1sc2c(c1C(N)=O)CCC(C)C2 (centres undefined),.,88.8,.,.
O=C(c1ccc2c(c1)OCO2)N1CCN(c2ccc(Cl)cc2)CC1,.,.,.,.
COc1ccccc1N1CCN(C(=O)CSc2nnnn2C2CC2)CC1,.,/,/,.
Cc1ccc(-c2ccc(C)c(N)c2C)c(C)c1N,.,83,.,.
COCc1cc(C)nc(OCC(=O)N/N=C/c2ccc(OC)c(O)c2)c1C#N,.,99,.,.
Cc1ccc([C@H]2C[C@@H](n3cc(COC(=O)c4ccccc4)nn3)[C@H](O)CN2Cc2cccs2)cc1,.,/,/,.
CN1Cc2nnn(CC3CCCCC3)c2-c2ccccc2S1(=O)=O,.,/,/,.
COc1ccc(NC2CCCN(C(=O)CCc3ccncc3)C2)cc1OC (centres undefined),.,95,.,.
COc1ccc(NC(=O)C2CC2(Cl)Cl)cc1S(=O)(=O)N1CCCCC1 (centres undefined),.,/,/,.
CCN(CC)c1ccc(NC(=O)CN2CCN(CC(=O)Nc3ccccc3OC)CC2)cc1,.,/,.,.
CN(C)c1ccc(/C=C(/NC(=O)c2ccccc2Cl)C(=O)NCCN2CCOCC2)cc1,.,88,.,.
OC[C@@H](O)[C@H](O)C(/C=N/Nc1ccccc1)=N\Nc1ccccc1,.,99,/,.
SMILES,NPR2 activator,ALR inh,HDAC3 inhib,NPR1 activator
CCOC(=O)N/N=C/c1ccc(N(CC)CC)cc1O,.,99,.,.
O=C1N(c2ccccc2)CC2C(c3ccccc3)C(c3ccccc3)N3CCCC123 (centres undefined),.,/,/,.
Cc1ccc2oc(C(=O)Nc3ccc(S(=O)(=O)Nc4onc(C)c4C)cc3)c(C)c2c1,.,98,.,.
COC(=O)c1[nH]c2ccc(C)cc2c1NS(=O)(=O)c1ccc(F)cc1,.,79,.,.
O=C(CSc1ccccn1)N1CCCC(Nc2ccc(F)c(F)c2)C1 (centres undefined),.,.,.,.
COc1cc(Sc2ccc(C)cc2)c(OC)cc1N,.,98.4,.,.
O=C(c1cccs1)N1CCN=C1SCc1cccnc1,.,99,.,.
O=C(c1ccc(=O)[nH]c1)N(c1ccccc1)C(CCc1ccccc1)c1nc2ccccc2[nH]1 (centres undefined),.,/,/,.
O=C(O)c1ccc(N(c2ccccc2)c2ccccc2)cc1,.,99,.,.
CCC(CC)C(=O)NCCCN1CCOCC1,.,.,.,.
CCC(C)[C@H](NC(=O)N1CC(=O)Nc2ccccc21)C(=O)Nc1nccs1 (some centres undefined),.,.,.,.
CCOc1ccc(-c2nc(CSCC(=O)NCCN3CCOCC3)c(C)o2)cc1,.,99,.,.
